This is one part of a sample in which hits are shown more often than they occur.
nsP2pro primary: Primary qHTS for inhibitors of NSP2Pro chikungunya virus (CHIKV) | FRET peptide cleavage, nsP2pro, fluorescence 1 h | Potency, µM (series often up to 24.9 µM), actives largely listed as inhibitors | actives 1.1% (n = 31,000) | Polyprotein P1234 (Chikungunya virus (strain S27-African prototype)), Q8JUX6 | AID 1964107, 2024; also: nearly all actives have a fitted effect of over 60% in size
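FRET cleavage of 2.5 uM peptide 2 by 150 nM CHIKV protease domain at pH 8.0 (Tris, Tween 20). Compounds at 7 concentrations (up to 25 uM) preincubated 15 min. Fluorescence read after 1 h at room temperature.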
CHIKV nsP2 cell: Secondary cell base assay for inhibitors of NSP2Pro Chikungunya virus (CHIKV). shares compounds with nsP2pro primary. cell-based CHIKV nsP2 protease reporter assay. Potency, µM (series often up to 51.1 µM), most hits filed as inhibitors. actives 10% (n = 450); also: nearly all actives have a fitted effect of over 70% in size
NSP2 full ctr: Selectivity profile for inhibitors of NSP2Pro chikungunya virus (CHIKV): Full length NSP2 enzyme counterscreen (CHIKV-NSP2) | shares compounds with nsP2pro primary | actives 39% (n = 410) | Potency, µM (highest dose often 50.7 µM), most hits filed as inhibitors | Full-length CHIKV NSP2 protease enzymatic counterscreen | AID 1964101, 2024; also: nearly all actives have a fitted effect of over 65% in size
Furin counter: Selectivity profile for inhibitors of NSP2Pro chikungunya virus (CHIKV): Human furin counterscreen. shares compounds with nsP2pro primary. Recombinant human furin enzymatic counterscreen, fluorogenic substrate. Potency, µM (series often up to 50.6 µM), hits mostly inhibitors. actives 6% (n = 410). AID 1964102, 2024
nsP2 NS23 pep: Selectivity profile for inhibitors of NSP2Pro chikungunya virus (CHIKV): Endogenous NS2/3 peptide Counterscreen. shares compounds with nsP2pro primary. Potency, µM (highest dose often 51 µM), actives largely listed as inhibitors. Purified CHIKV nsP2 protease, endogenous NS2/3 peptide cleavage. actives 34% (n = 410). AID 1964103, 2024; also: nearly all actives have a fitted effect of over 55% in size
Papain counter: Selectivity profile for inhibitors of NSP2Pro chikungunya virus (CHIKV): Papain Counterscreen. shares compounds with nsP2pro primary. purified papain protease activity, enzymatic inhibition. Potency, µM (doses to about 51 µM), usual class: inhibitors. actives 5% (n = 410)
nsP2pro conf qHTS: Confirmatory qHTS for inhibitors of NSP2Pro chikungunya virus (CHIKV); shares compounds with nsP2pro primary; CHIKV nsP2 protease enzymatic activity, qHTS; Potency, µM (doses to about 25.5 µM), actives largely listed as inhibitors; actives 43% (n = 410); also: nearly all actives have a fitted effect of over 75% in size
HCV NS3 counter: Selectivity profile for inhibitors of NSP2Pro chikungunya virus (CHIKV): NS34A-HCV Counterscreen | shares compounds with nsP2pro primary | HCV NS3/4A protease biochemical counterscreen | Potency, µM (series often up to 50.9 µM), most hits filed as inhibitors | actives 20% (n = 410); also: nearly all actives have a fitted effect of over 55% in size
Numbers stand for hits; 0 = inactive; ? = inconclusive; - = no result shown; ! = repeats disagree. Calls follow the shape of the full dose curve.

SMILES	nsP2pro primary	CHIKV nsP2 cell	NSP2 full ctr	Furin counter	nsP2 NS23 pep	Papain counter	nsP2pro conf qHTS	HCV NS3 counter
O=C(O)c1ccc(N2C(=O)/C(=C/c3ccc(-c4ccc([N+](=O)[O-])cc4)o3)C=C2c2ccccc2)cc1	7.9µM	0	?	0	0	18µM	0	0
Cn1nnnc1SCCNCc1ccccc1OCc1ccccc1F	0	-	-	-	-	-	-	-
CCOC(=O)c1nnc(N[S+](=O)([O-])c2ccc(NC(=O)Cc3ccc(Cl)c(Cl)c3)cc2)s1	0	-	-	-	-	-	-	-
CN1CCC2=C(C1)C(c1ccccc1)c1ccccc12 (stereo not drawn)	0	-	-	-	-	-	-	-
COc1ccc(-c2ccc(NS(=O)(=O)c3ccccc3)cc2)nn1	0	-	-	-	-	-	-	-
CNc1oc(-c2cccc3ccccc23)nc1C(=O)OC	0	-	-	-	-	-	-	-
N#Cc1ccc(O[C@@H]2c3ccccc3C[C@H]2N2CCC[C@@H](N)C2)c(Cl)c1	0	-	-	-	-	-	-	-
Cc1ccc(CN(Cc2ccco2)C(=O)c2ccc(Cl)cc2Cl)cc1	0	-	-	-	-	-	-	-
CCCCN(CCCNC(=O)c1ccc(Sc2ccc(Cl)cc2)c(NC(C)=O)c1)c1ccccc1	0	-	-	-	-	-	-	-
COc1ccc(N2CCN(C(=O)c3cc4ccc5cccnc5c4[nH]3)CC2)cc1	0	-	-	-	-	-	-	-
N#Cc1ccc(CSc2nc3ncc(Br)cc3[nH]2)cc1	0	-	-	-	-	-	-	-
CC(C)=CCC/C(C)=C/CC/C(C)=C/CC[C@]1(C)CCc2cc(O)cc(C)c2O1	0	-	-	-	-	-	-	-
N#Cc1cccc(NC(=O)Nc2nnc(-c3ccncc3)s2)c1	0	-	-	-	-	-	-	-
CN(CCc1cnc[nH]1)c1ncnc2ccc(-c3ccc4c(c3)OCO4)cc12	0	-	-	-	-	-	-	-
COc1ccc(C(=O)N(Cc2ccco2)Cc2ccco2)c(O)c1	5µM	21µM	?	0	?	0	?	?
COC(=O)c1ccnc(-c2cc(C(=O)NCCc3ccccc3)ccn2)c1	0	-	-	-	-	-	-	-
N#Cc1ccc(-c2csc(NN=C3CCCC3)n2)cc1	0	-	-	-	-	-	-	-
COc1cccc(CCC(=O)NC2CCN(c3cc(C(F)(F)F)nc(C)n3)CC2)c1	0	-	-	-	-	-	-	-
O=C(c1ccc(Cl)cc1)N(Cc1ccco1)Cc1ccco1	0	-	-	-	-	-	-	-
O=C(NCCc1ccc(Cl)cc1)c1cc(-c2cccs2)c2cccn2n1	0	-	-	-	-	-	-	-
Cn1nnc(-c2ccc(-c3ccc(N4C[C@@H](CO)OC4=O)cc3F)cn2)n1	0	-	-	-	-	-	-	-
CC(=O)N1CCC(N2CCOC[C@H]2c2ncc(-c3ccncc3)[nH]2)CC1	0	-	-	-	-	-	-	-
O=c1cc2nc(-c3ccccc3)nc(SCCN3CCC(F)(F)CC3)n2[nH]1	0	-	-	-	-	-	-	-
Cc1cc(Nc2ccccc2C(=O)O)ccc1Cl	3.5µM	0	13µM	0	?	?	2µM	0
O=C(Nc1ccc([N+](=O)[O-])cc1)Nc1ccc([N+](=O)[O-])cc1	0	-	-	-	-	-	-	-
SMILES	nsP2pro primary	CHIKV nsP2 cell	NSP2 full ctr	Furin counter	nsP2 NS23 pep	Papain counter	nsP2pro conf qHTS	HCV NS3 counter
CCOCCCNC(=O)N1CC2CN(CCOC)CC(C1)O2	0	-	-	-	-	-	-	-
Cn1c(=O)n(C)c2cc(N3CCCC3)c(NC(=O)Nc3ccccc3)cc21	0	-	-	-	-	-	-	-
CC(=O)Nc1sc2c(c1-c1ccc3c(c1)OCCO3)CCNC2	0	-	-	-	-	-	-	-
CC(=O)Nc1sc2c(c1-c1nc3ccccc3s1)CCNC2	0	-	-	-	-	-	-	-
O=C(Nc1ccc(OC(F)(F)F)cc1)c1cc2ccccn2n1	0	-	-	-	-	-	-	-
COc1cc(Nc2nc(-c3ccncc3)nc3ccccc23)ccc1F	0	-	-	-	-	-	-	-
CNC(=O)Oc1ccc2c(c1)[C@]1(C)CCN(C)[C@@H]1N2C	4.42µM!	0	0	0	0	0	?	0
Nc1nc2c(s1)C(c1ccccc1Cl)CC(=O)N2 (stereo not drawn)	10µM!	0	1.63µM	0	3.66µM	0	4µM	0
CCC(=O)O[C@H]1C(C)(C)[C@H]([C@@H](O)C(=O)OC)[C@]2(C)C(=O)[C@@]1(O)[C@H]1O[C@]13C1CC(=O)O[C@@H](c4ccoc4)[C@]1(C)CCC32 (stereo partly drawn)	?	0	?	0	0	0	?	?
Oc1ccc(NCc2ccccc2OCc2ccccc2Cl)cc1	0.85µM	12µM	10µM	0	16µM	0	8µM	18µM
CNc1sc(-c2cccc3ccccc23)nc1C(=O)OC	0	-	-	-	-	-	-	-
COc1cc(C)c2c(c1C)C[C@H](C(C)C(=O)NCc1ccco1)CC2 (stereo partly drawn)	7.9µM	0	-	-	-	-	-	-
Cc1ccc(-c2csc(NC(=O)c3ccncc3NS(=O)(=O)c3ccc(C)cc3)n2)cc1	0	-	-	-	-	-	-	-
CCC(CC)c1cc([C@H]2CN3CC[C@H]2C[C@@H]3CNC2CCN(C)CC2)nc(-c2ccncc2)n1	0	-	-	-	-	-	-	-
CC/C=C\C/C=C\C/C=C\C/C=C\C/C=C\CCCC(=O)O	?	0	6.7µM	0	?	33µM	8.2µM	0
CC(=O)C1=C(O)[C@@H]2[C@H]3c4c[nH]c5cccc(c45)C[C@H]3C(C)(C)N2C1=O	0	-	-	-	-	-	-	-
CC(=O)Nc1ccc(NC(=O)c2nc(S(=O)(=O)Cc3ccc(F)cc3)ncc2Cl)cc1	?	2.31µM	?	0	4.61µM	0	5.04µM	0
O=C1c2ccccc2NC(c2ccc(Br)o2)N1O (stereo not drawn)	0	-	-	-	-	-	-	-

High-throughput results: PubChem, National Center for Advancing Translational Sciences (NCATS)
